Records with an inconclusive call do not appear. Active and inactive are the calls of the source. The call rests on the fitted dose curve; in most records, active means well fitted inhibition curve with a large enough effect; inconclusive means small, poorly fitted or top-dose-only effect; inactive means flat fitted curve, though single readings scatter. Peptide text beside a SMILES is read from it.
These compounds were tested on CP256 (assay: qHTS profiling for inhibitors of Plasmodium falciparum proliferation (AID 504749; further: nearly all actives have a fitted effect of over 60% in size;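 on activity, negative = inhibition: 0% = DMSO vehicle and full inhibition = artemisinin control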)). Settings: P. falciparum in erythrocytes, SYBR Green DNA, 72 h; series mostly up to 12.8 µM; activity, negative = inhibition: at the top concentration.
Outline: (§1)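 Fluorescence of SYBR Green-bound parasite DNA, read at 485/535 nm, served as the growth measure. Infected erythrocytes were cultured with compound 72 h; artemisinin (0.29 uM) and DMSO wells defined the normalization range.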
Potency means the concentration at half of the fitted maximal effect.

| Structure (SMILES) | activity, negative = inhibition | Potency |
| --- | --- | --- |
| OCC1O[C@H](OC2C(CO)O[C@@](O)(CO)C2O)C(O)C(O)C1O (stereo not given in full) | 3.71% [at 28.7 µM] (inactive) |  |
| CC1(C)OC2CO[C@]3(COS(N)(=O)=O)OC(C)(C)OC3C2O1 (stereo not given in full) | 2.01% [at 28.7 µM] (inactive) |  |
| CC(=O)OC1CCC2C3CCc4cc(O)ccc4C3CCC12C (stereo not given) | 11.3% [at 28.7 µM] (inactive) |  |
| CN(C)CCCOC1C(C(O)CO)OC2OC(C)(C)O[C@@H]21 (stereo not given in full) | -15.8% [at 28.7 µM] (inactive) |  |
| COc1cc(C2c3cc4c(cc3C(O[C@@H]3OC5COC(c6cccs6)OC5C(O)C3O)C3COC(=O)C23)OCO4)cc(OC)c1O (stereo not given in full) |  | 3160 nM (active) |

What follows are compounds tested on CP260 in the same assay as above. Settings: P. falciparum in erythrocytes, SYBR Green DNA, 72 h; series mostly up to 12.8 µM; activity, negative = inhibition: at the top concentration.
Outline: as §1

| Structure (SMILES) | activity, negative = inhibition | Potency |
| --- | --- | --- |
| CCC(C)C(=O)OC1CCC=C2C=CC(C)C(CCC3CC(O)CC(=O)O3)[C@@H]21 (stereo not given in full) | 4.38% [at 28.7 µM] (inactive) |  |
| C[C@]1(c2ccccc2)OC(C(=O)O)=CC1=O | -3.06% [at 28.7 µM] (inactive) |  |
| OCC1OC([S-])[C@H](O)C(O)C1O.[Au+] (stereo not given in full) | -2.54% [at 28.7 µM] (inactive) |  |
| COC(=O)N/N=C/C1=C[N+](=O)c2ccccc2[N+]1=O | 5.38% [at 28.7 µM] (inactive) |  |
| CN1CC(=O)N=C1N | 6.21% [at 28.7 µM] (inactive) |  |
| CNC1CC(N)[C@H](O)[C@@H](O[C@@H]2OC(CO)C3OC4(OC(C(N)CO)C(O)C(O)C4O)O[C@@H]3[C@H]2O)C1O (stereo not given in full) | 4.85% [at 28.7 µM] (inactive) |  |
| COC1C=CO[C@@]2(C)Oc3c(C)c(O)c4c(O)c(c(C=NN5CCN(C)CC5)c(O)c4c3C2=O)NC(=O)/C(C)=C\C=CC(C)C(O)[C@@H](C)C(O)C(C)[C@H](OC(C)=O)C1C (stereo not given in full) |  | 1410 nM (active) |
| CC(=O)N[C@@H]1C(O)OC(CO)C(O)C1O (stereo not given in full) | 2.41% [at 28.7 µM] (inactive) |  |
| CCC(CCC(C)C1CCC2C3CC=C4CC(O)CC[C@@]4(C)C3CC[C@@]12C)C(C)C (stereo not given in full) | 11.1% [at 28.7 µM] (inactive) |  |
| O=C1OC(CO)C(O)C(O)C1O (stereo not given) | 4.05% [at 28.7 µM] (inactive) |  |
| COc1ccc(CC(N)C(=O)NC2C(CO)OC(n3cnc4c(N(C)C)ncnc43)C2O)cc1 (stereo not given) |  | 891 nM (active) |
| CCCC(=O)O[C@]1(C(=O)CO)CCC2[C@@H]3CCC4=CC(=O)CC[C@]4(C)C3C(O)C[C@]21C (stereo not given in full) | 0.514% [at 28.7 µM] (inactive) |  |
| COC(=O)C(Cc1ccccc1)NC(=O)C(N)CC(=O)O (stereo not drawn) (H-Asp-Phe-OMe; configuration not given here) | 4.82% [at 28.7 µM] (inactive) |  |
| CC[C@@]12CCCN3CCc4c(n(c5ccccc45)[C@](O)(C(=O)OC)C1)C32 (stereo not given in full) | -17% [at 28.7 µM] (inactive) |  |
| CC1(C)SC2C(N3C(=O)C(c4ccccc4)NC3(C)C)C(=O)N2C1C(=O)O (stereo not given) | -5.86% [at 28.7 µM] (inactive) |  |
| CC1CCC(C(C)C)C(=O)C1 (stereo not given) | -11.2% [at 28.7 µM] (inactive) |  |
| CC(C)C1CCC(C(=O)NC(Cc2ccccc2)C(=O)O)CC1 (stereo not given) | 3.49% [at 28.7 µM] (inactive) |  |
| COc1ccc2cc(C(C)CO)ccc2c1 (stereo not given) | 3.34% [at 28.7 µM] (inactive) |  |
| COc1ccc2cc1Oc1ccc(cc1)CC1c3c(cc4c(c3Oc3cc5c(cc3OC)CCN(C)C5C2)OCO4)CCN1C (stereo not given) |  | 4470 nM (active) |
| CNC1C(OC2C(O[C@@H]3C(O)C(O)[C@@H](N=C(N)N)C(O)C3N=C(N)N)OC(C)[C@@]2(O)CO)OC(CO)C(O)C1O (stereo not given in full) | 2.96% [at 28.7 µM] (inactive) |  |
| C[C@]12C=CC(=O)C=C1CCC1C2C(O)C[C@]2(C)C1CC[C@]2(O)C(=O)CO (stereo not given in full) | -13.2% [at 28.7 µM] (inactive) |  |
| COc1ccc2c(c1)N(C[C@@H](C)CN(C)C)c1ccccc1S2 | -18.1% (inactive) |  |
| CCOC(=O)C1=CC(OC(CC)CC)C(NC(C)=O)C(N)C1 (stereo not given) | -4.38% [at 28.7 µM] (inactive) |  |
| CN(C)CCc1c[nH]c2ccc(CC3COC(=O)N3)cc12 (stereo not given) | 1.31% [at 28.7 µM] (inactive) |  |
| NCC1CCC(N)C(O[C@@H]2C(O)[C@H](O[C@H]3OC(CO)C(O)C(N)C3O)[C@@H](N)C[C@H]2N)O1 (stereo not given in full) | 2.99% [at 28.7 µM] (inactive) |  |
| OCC1O[C@H](OC2C(CO)O[C@@](O)(CO)C2O)C(O)C(O)C1O (stereo not given in full) | 0.862% [at 28.7 µM] (inactive) |  |
| CC1(C)OC2CO[C@]3(COS(N)(=O)=O)OC(C)(C)OC3C2O1 (stereo not given in full) | 1.69% [at 28.7 µM] (inactive) |  |
| CC(=O)OC1CCC2C3CCc4cc(O)ccc4C3CCC12C (stereo not given) | 2.35% [at 28.7 µM] (inactive) |  |
| COc1cc(C2c3cc4c(cc3C(O[C@@H]3OC5COC(c6cccs6)OC5C(O)C3O)C3COC(=O)C23)OCO4)cc(OC)c1O (stereo not given in full) |  | 1120 nM (active) |

What follows are compounds tested on CP262 in the same assay as above. Settings: P. falciparum in erythrocytes, SYBR Green DNA, 72 h; series mostly up to 12.8 µM; activity, negative = inhibition: at the top concentration.
Outline: as §1

| Structure (SMILES) | activity, negative = inhibition | Potency |
| --- | --- | --- |
| CCC(C)C(=O)OC1CCC=C2C=CC(C)C(CCC3CC(O)CC(=O)O3)[C@@H]21 (stereo not given in full) | 13.5% [at 28.7 µM] (inactive) |  |
| C[C@]1(c2ccccc2)OC(C(=O)O)=CC1=O | 5.82% [at 28.7 µM] (inactive) |  |
| OCC1OC([S-])[C@H](O)C(O)C1O.[Au+] (stereo not given in full) | 15% [at 28.7 µM] (inactive) |  |
| COC(=O)N/N=C/C1=C[N+](=O)c2ccccc2[N+]1=O | 0% [at 28.7 µM] (inactive) |  |
| CN1CC(=O)N=C1N | 0% [at 28.7 µM] (inactive) |  |
| CNC1CC(N)[C@H](O)[C@@H](O[C@@H]2OC(CO)C3OC4(OC(C(N)CO)C(O)C(O)C4O)O[C@@H]3[C@H]2O)C1O (stereo not given in full) | 0% [at 28.7 µM] (inactive) |  |
| COC1C=CO[C@@]2(C)Oc3c(C)c(O)c4c(O)c(c(C=NN5CCN(C)CC5)c(O)c4c3C2=O)NC(=O)/C(C)=C\C=CC(C)C(O)[C@@H](C)C(O)C(C)[C@H](OC(C)=O)C1C (stereo not given in full) |  | 2130 nM (active) |
| CC(=O)N[C@@H]1C(O)OC(CO)C(O)C1O (stereo not given in full) | 0% [at 28.7 µM] (inactive) |  |
| CCC(CCC(C)C1CCC2C3CC=C4CC(O)CC[C@@]4(C)C3CC[C@@]12C)C(C)C (stereo not given in full) | 9.9% [at 28.7 µM] (inactive) |  |
| O=C1OC(CO)C(O)C(O)C1O (stereo not given) | 4.1% [at 28.7 µM] (inactive) |  |
| COc1ccc(CC(N)C(=O)NC2C(CO)OC(n3cnc4c(N(C)C)ncnc43)C2O)cc1 (stereo not given) |  | 675 nM (active) |
| CCCC(=O)O[C@]1(C(=O)CO)CCC2[C@@H]3CCC4=CC(=O)CC[C@]4(C)C3C(O)C[C@]21C (stereo not given in full) | -2.04% [at 28.7 µM] (inactive) |  |
| COC(=O)C(Cc1ccccc1)NC(=O)C(N)CC(=O)O (stereo not drawn) (H-Asp-Phe-OMe; configuration not given here) | 0% [at 28.7 µM] (inactive) |  |
| CC[C@@]12CCCN3CCc4c(n(c5ccccc45)[C@](O)(C(=O)OC)C1)C32 (stereo not given in full) | -0.499% [at 28.7 µM] (inactive) |  |
| CC1(C)SC2C(N3C(=O)C(c4ccccc4)NC3(C)C)C(=O)N2C1C(=O)O (stereo not given) | 4.12% [at 28.7 µM] (inactive) |  |
| CC1CCC(C(C)C)C(=O)C1 (stereo not given) | -1.9% [at 28.7 µM] (inactive) |  |

| Structure (SMILES) | activity, negative = inhibition | Potency |
| --- | --- | --- |
| CC(=O)N[C@H](CC(C)C)C(=O)O | 2.24% [at 28.7 µM] (inactive) |  |
| CC(C)C1CCC(C(=O)NC(Cc2ccccc2)C(=O)O)CC1 (stereo not given) | 0% [at 28.7 µM] (inactive) |  |
| COc1ccc2cc(C(C)CO)ccc2c1 (stereo not given) | -3.8% [at 28.7 µM] (inactive) |  |
| COc1ccc2cc1Oc1ccc(cc1)CC1c3c(cc4c(c3Oc3cc5c(cc3OC)CCN(C)C5C2)OCO4)CCN1C (stereo not given) |  | 8490 nM (active) |
| CNC1C(OC2C(O[C@@H]3C(O)C(O)[C@@H](N=C(N)N)C(O)C3N=C(N)N)OC(C)[C@@]2(O)CO)OC(CO)C(O)C1O (stereo not given in full) | 0% [at 28.7 µM] (inactive) |  |
| CC1C2CCC3C4CC=C5CC(N(C)C)CC[C@@]5(C)C4CC[C@@]32CN1C (stereo not given in full) | 0% [at 28.7 µM] (inactive) |  |
| C[C@]12C=CC(=O)C=C1CCC1C2C(O)C[C@]2(C)C1CC[C@]2(O)C(=O)CO (stereo not given in full) | 6.95% [at 28.7 µM] (inactive) |  |
| COc1ccc2c(c1)N(C[C@@H](C)CN(C)C)c1ccccc1S2 | 4.9% (inactive) |  |
| CCOC(=O)C1=CC(OC(CC)CC)C(NC(C)=O)C(N)C1 (stereo not given) | -11.3% [at 28.7 µM] (inactive) |  |
| NCC1CCC(N)C(O[C@@H]2C(O)[C@H](O[C@H]3OC(CO)C(O)C(N)C3O)[C@@H](N)C[C@H]2N)O1 (stereo not given in full) | -1.97% [at 28.7 µM] (inactive) |  |
| OCC1O[C@H](OC2C(CO)O[C@@](O)(CO)C2O)C(O)C(O)C1O (stereo not given in full) | -1.65% [at 28.7 µM] (inactive) |  |
| CC1(C)OC2CO[C@]3(COS(N)(=O)=O)OC(C)(C)OC3C2O1 (stereo not given in full) | -4.54% [at 28.7 µM] (inactive) |  |
| CC(=O)OC1CCC2C3CCc4cc(O)ccc4C3CCC12C (stereo not given) | 0% [at 28.7 µM] (inactive) |  |
| CN(C)CCCOC1C(C(O)CO)OC2OC(C)(C)O[C@@H]21 (stereo not given in full) | 4% [at 28.7 µM] (inactive) |  |
| COc1cc(C2c3cc4c(cc3C(O[C@@H]3OC5COC(c6cccs6)OC5C(O)C3O)C3COC(=O)C23)OCO4)cc(OC)c1O (stereo not given in full) |  | 8490 nM (active) |

Source: PubChem BioAssay (NCATS)
